# D3 antag: qHTS of D3 Dopamine Receptor Antagonist: qHTS | D(3) dopamine receptor (Homo sapiens), P35462 | D3R cells, DiscoveRx beta-arrestin luminescence, antagonist mode; stronger effect = lower value | max response, negative = inhibition, % | actives 2.5% (n = 360,000); in the data active means max response below about -50%; inconclusive means no clear call, values can overlap the other calls; further: on the % scale 0 is the no-effect control and ±100 the full control effect
# Target sequence (P35462 whole entry, looked up): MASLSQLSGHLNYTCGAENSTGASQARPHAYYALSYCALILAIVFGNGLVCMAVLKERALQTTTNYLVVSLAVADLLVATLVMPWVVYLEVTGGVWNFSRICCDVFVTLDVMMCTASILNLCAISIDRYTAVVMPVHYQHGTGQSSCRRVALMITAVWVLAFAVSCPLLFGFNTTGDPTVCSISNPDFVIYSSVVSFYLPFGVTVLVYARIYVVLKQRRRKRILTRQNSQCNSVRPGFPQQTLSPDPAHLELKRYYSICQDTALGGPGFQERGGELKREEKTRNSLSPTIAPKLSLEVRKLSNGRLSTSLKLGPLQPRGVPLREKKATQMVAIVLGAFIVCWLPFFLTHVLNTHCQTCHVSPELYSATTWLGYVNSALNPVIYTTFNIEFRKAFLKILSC
#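 Cells plated overnight at 1500 cells/well, then exposed to library compounds with dopamine controls for 90 minutes at 37 degrees C. DiscoveRx reagent added for 30–60 minutes at room temperature; luminescence read, quantitative HTS format.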
# D3 ag: qHTS of D3 Dopamine Receptor Agonist: qHTS. actives 0.58% (n = 410,000). D(3) dopamine receptor (Homo sapiens), P35462. max activation, %. AID 652048, 2013. D3R DiscoveRx beta-arrestin cells, luminescence, 90 min; in the data active means max activation above about 30%; further: 0% is about no effect
#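 Agonist-mode cell screen: cells plated at 1500/well and incubated overnight at 37 °C, then exposed to library compounds for 90 min at 37 °C. Detection reagent was added for 30–60 min at room temperature, and luminescence was read.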
# a7 integrin act: qHTS for Activators of Integrin-Mediated Alleviation for Muscular Dystrophy; alpha7betagal myoblasts, beta-gal FDG fluorescence, 48 h; actives 0.064% (n = 350,000); Potency, µM (top dose mostly 38.3 µM), for the others: at the highest dose activation, usual class: activators; active means well fitted activation curve with a large enough effect; inconclusive means small, poorly fitted or top-dose-only effect; inactive means no such curve, though single readings can be large or run the other way;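 further: potency means the concentration at half of the fitted maximal effect; 100% = response of the positive control SU9516; nearly all actives have a fitted effect of over 60% in size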
#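 alpha7betagal+/- myoblasts (passage 13, 250/well) treated 48 h at 37C with compounds at 1:260 dilution of DMSO stock. Lysed, then beta-galactosidase activity read as FDG fluorescence (ex 480/em 540) after 30 min, with pre-read for autofluorescence.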
# An asterisk follows results filed as active; ? = inconclusive; . = no result shown. The list is not random: actives were taken first. Their share in the collection is about 2.9%.
SMILES,D3 antag,D3 ag,a7 integrin act
Cc1ccc(S(=O)(=O)N2CCOCC2)cc1C(=O)NCc1cccs1,12,4,3%
Cc1cc(N)c(-n2cc3c(c2-c2ccc(Br)cc2)c(=O)n(C)c(=O)n3C)cc1C,.,6,.
CCOC(=O)c1sc2ncn(CC(=O)Nc3ccc(OCC)cc3)c(=O)c2c1C,.,1,.
O=C1CCC2CN3CCc4c([nH]c5ccccc45)C3CC2C1 (centres undefined),-90*,-12,3%
CN(Cc1ccccc1)N=Nc1ccccc1,21,2,-1%
CC(CCc1ccc(O)cc1)NCCc1ccc(O)c(O)c1 (centres undefined),8,108*,.
Cc1cc(C)c(S(=O)(=O)N2CCCC2=O)c(C)c1N(C)S(C)(=O)=O,14,2,5%
COc1ccc(NC(=O)COC(=O)c2c(-c3ccccc3)noc2C)cc1,-16,-1,-46%
O=S(=O)(Nc1ccon1)c1cc(Cl)ccc1Cl,5,1,-15%
CCOC(=O)C1(CCOc2ccccc2)CCN(Cc2ccc(O)cc2)CC1,?,-24,-17%
CC1(C)CC(=O)c2cc(C(=O)Nc3ccccc3Cl)c(=O)n(-c3ccc(Cl)cc3)c2C1,.,-4,.
O=C(Nc1ccc(N2CCOCC2)c(Cl)c1)c1ccccc1Cl,-53*,1,-1%
CCc1nnc(NS(=O)(=O)c2ccc(N3C(=O)c4ccccc4C3=O)cc2)s1,?,-12,?
O=C(c1c(F)cccc1F)N1CCC(O)(c2ccc(F)cc2)CC1,15,13,-13%
Cc1ccc(C(C)(C)C)c(OCCOCCN2CCCC2)c1,-54*,-30,-2%
Cc1onc(-c2ccccc2)c1C(=O)N(Cc1ccccc1)C(C)C,0,-8,33%
CCN1CCN(c2nc(Nc3ccccc3)nc(N)c2[N+](=O)[O-])CC1,-12,-1,2%
Clc1ccc(C2CC(c3ccco3)n3ncnc3N2)cc1Cl (centres undefined),-58*,2,-10%
Cc1cccc2c(N=O)c(O)n(CCc3ccccc3)c12,35,3,-22%
COc1cc(NC(=O)NCCN2CCN(c3ccccc3)CC2)cc(OC)c1OC,-12,-25,-15%
CCOC(=O)CN(C(=O)c1snc(C(N)=O)c1N)C(C(=O)NCCC(C)C)c1ccc(F)cc1 (centres undefined),9,8,?
COc1cccc(N2CC(C(=O)Oc3ccc4ccccc4c3)CC2=O)c1 (centres undefined),-18,4,-5%
COc1ccc(S(=O)(=O)N2CCOCC2)c2ccccc12,15,14,0%
CCOC(=O)N1CCC(NC(=O)c2c(C)nn(-c3cccc(C)c3)c2-n2cccc2)CC1,.,13,.
CCOC(=O)C1(C/C(C)=N/NC(N)=O)CC(C)OC1=O (centres undefined),10,3,10%
SMILES,D3 antag,D3 ag,a7 integrin act
O=C(c1ccco1)N(Cc1ccc(Cl)cc1)C1CCS(=O)(=O)C1 (centres undefined),-4,38*,0%
Clc1cccc2c3c([nH]c12)CCNC3,-60*,-44,1%
CC(C)C[C@@H](CNCC(=O)[C@H](Cc1c[nH]c2ccccc12)NC(=O)c1[nH]cnc1C(=O)N[C@@H](C)CN)NC(=O)c1nc[nH]c1C(=O)N[C@@H](Cc1ccccc1)C(=O)O,-11,-10,-19%
Cc1ccnc(NC(=O)c2ccc(Cl)c(S(=O)(=O)N3CCCCC3)c2)c1,24,3,3%
CCc1ccc(Nc2nc(-c3cc4cccc(OC)c4oc3=O)c(CC)s2)cc1,.,50*,.
COc1ccccc1N1CCN(CC(O)c2ccccc2)CC1 (centres undefined),-55*,-21,-10%
O=C(c1cc(-c2ccc(Cl)cc2)on1)N1CCOCC1,-8,2,-5%
Cc1ccc(C)c(NC(=O)CN(C)C(=O)c2ccc(-c3ccc(Cl)cc3)o2)c1,0,-3,-32%
CN(CCOCCOc1ccc(Cl)cc1Br)Cc1ccccc1,-64*,-18,-37%
CCOc1ccc(CN2CCN(Cc3cnn(CC)c3C)CC2CCO)cc1 (centres undefined),3,2,1%
COc1ccc(C(=O)N/C(=C\c2cccc([N+](=O)[O-])c2)C(=O)Nc2cccc(C(=O)O)c2)cc1,-15,0,13%
O=C(c1cccnc1)N1C2CCC1CC(O)(c1ccc(F)cc1)C2 (centres undefined),-57*,-28,-4%
